PNC assembly inh: inhibitors of perinucleolar compartment assembly | PC3M PTB-GFP, PNC prevalence imaging, 16 h; active compounds read low | activity change (PNC), negative = inhibition, % at 10 µM | 3.1% of 140,000 active | AID 2417;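 active = readout at or below -70, meaning at least 70% loss of cells showing the perinucleolar compartment, a nuclear body marking cancer cells; inconclusive = readout between -30 and a set limit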;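 also: plate controls were DMSO wells for no effect and camptothecin positive control wells for full effect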
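Compounds are pinned in duplicate onto adhered PC3M cells stably expressing GFP-tagged PTB and incubated 16 h at 37 C. Cells are then fixed, nuclei stained with Hoechst, and PNC-positive cells counted.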
IMPase Li cell: cell-permeable IMPase inhibitors with lithium potentiation; CHO-M1 cells, IP1 TR-FRET (IP-One), carbachol + lithium; Potency, µM (series often up to 59.4 µM), inactives show top-dose activity, negative = IMPase inhibition, hits mostly inhibitors; 0.35% of 210,000 active; active = well fitted curve in the direction sought with a large enough effect; inconclusive = small, poorly fitted or top-dose-only effect, or another doubt; inactive = no such curve, though single readings can be large; an effect the other way counts as inactive or inconclusive;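 also: IP1 builds up when IMPase is blocked and the TR-FRET signal falls; potency is read from the fitted curve at half-maximal effect; plate controls were basal vehicle for no effect and high inhibitor control for full effect; nearly all actives have a fitted effect of over 50% in size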
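Test compounds were applied to CHO-M1 cells previously cultured for 16–30 h at 2000 per well. A small lithium amount accompanied them; after 30 min at 37C, IP1 was quantified by TR-FRET.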
ALDH1A1 inh: ALDH1A1 (human) enzyme inhibition; P00352; Purified ALDH1A1, NADH fluorescence, propionaldehyde substrate; Potency, µM (highest dose often 75.3 µM), without a hit: top-dose activity, negative = inhibition, hits mostly inhibitors; 7.3% of 220,000 active;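 also: potency is read from the fitted curve at half-maximal effect; plate controls were no enzyme wells and a reference inhibitor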
HPGD block: blocks human HPGD enzyme activity | AID 894 | Potency, µM, for inactives: top-dose activity change, negative = inhibition, usual class: inhibitors | P15428 | 4.3% of 150,000 active | purified HPGD, NADH fluorescence kinetic, PGE2 substrate; also: potency is read from the fitted curve at half-maximal effect
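20 nM HPGD preincubated 15 min at room temperature with compound in 50 mM Tris-HCl pH 8, 0.01% Tween 20. Started with 1 mM NAD+ and 30 uM prostaglandin E2; NADH fluorescence (360/450 nm) read 5 times over 30-s intervals, last minus first.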
IMPase cell inh: cell-permeable inhibitors of inositol monophosphatase (IMPase); P97697; CHO-M1 cells, IP1 accumulation, HTRF TR-FRET ratio; inhibition (IP1 accumulation), % at 46.1 µM; 120,000 tested, under 10 active; active = well fitted curve in the direction sought with a large enough effect in the signal ratio, not every such curve was filed as active; inconclusive = small, poorly fitted or top-dose-only effect, or a change in a side signal; inactive = no such curve, though single readings can be large or run the other way; the % refers to the signal ratio;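 also: cells stimulated with carbachol in lithium chloride buffer; plate controls were DMSO basal wells for no effect and reference inhibitor wells for full effect; higher means more IMPase inhibition seen as more IP1 and lower FRET ratio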
Target sequence (P97697 whole entry, looked up): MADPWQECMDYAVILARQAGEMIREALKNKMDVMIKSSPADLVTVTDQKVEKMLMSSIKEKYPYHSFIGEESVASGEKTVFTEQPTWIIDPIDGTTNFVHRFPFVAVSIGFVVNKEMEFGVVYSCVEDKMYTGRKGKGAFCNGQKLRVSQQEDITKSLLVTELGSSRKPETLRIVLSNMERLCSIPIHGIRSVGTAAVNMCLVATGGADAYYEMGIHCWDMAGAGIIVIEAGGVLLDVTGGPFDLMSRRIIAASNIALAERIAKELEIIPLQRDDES
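CHO-M1, 2000 cells/well, cultured 16–30 h; cpd up to 46 uM; carbachol (50 uM solution, stimulation buffer w/ 50 mM LiCl, pH 7.4), 30 min 37C; IP-One TR-FRET, 10 min RT; Ex 320/Em 665, 620; Hill-fit AC50.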
NPSR antagonist: neuropeptide S receptor (human) antagonism, cAMP; Q6W5P4; CHO-NPSR cells, cAMP TR-FRET, antagonist mode; Potency, µM (highest dose often 38.3 µM), without a hit: at the top dose activity change, negative = inhibition, usual class: inhibitors; 1% of 220,000 active; AID 1461; active = well fitted curve in the direction sought with a large enough effect; inconclusive = small, poorly fitted or top-dose-only effect, or another doubt; inactive = no such curve, though single readings can be large; an effect the other way counts as inactive or inconclusive; also: potency is read from the fitted curve at half-maximal effect; nearly all actives have a fitted effect of over 50% in size
Target sequence (Q6W5P4 whole entry, looked up): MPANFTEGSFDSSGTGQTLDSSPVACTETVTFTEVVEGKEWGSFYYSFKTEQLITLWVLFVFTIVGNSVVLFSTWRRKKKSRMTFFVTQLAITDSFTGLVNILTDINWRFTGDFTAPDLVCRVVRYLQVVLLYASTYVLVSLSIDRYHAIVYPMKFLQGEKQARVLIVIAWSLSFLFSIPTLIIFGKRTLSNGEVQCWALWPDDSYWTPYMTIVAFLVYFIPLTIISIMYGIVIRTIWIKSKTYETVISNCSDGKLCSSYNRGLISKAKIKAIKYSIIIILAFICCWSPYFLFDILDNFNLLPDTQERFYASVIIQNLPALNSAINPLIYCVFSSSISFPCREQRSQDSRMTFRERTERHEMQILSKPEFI
Numbers without * were called inactive; u = inconclusive; x = no result given; [ ] = another dose, or the depositor's remark. Hits are enriched below; roughly 11% of the tested compounds scored in any of these assays. Unless noted, calls follow the shape of the dose curve; as a rule, active = well fitted inhibition curve with a large enough effect (not every such curve was filed as active); inconclusive = small, poorly fitted or top-dose-only effect, or another doubt; inactive = no such curve, though single readings can be large or run the other way. Unless noted, % is scaled to controls: 0 for no effect and ±100 for the full control effect.

SMILES	PNC assembly inh	IMPase Li cell	ALDH1A1 inh	HPGD block	IMPase cell inh	NPSR antagonist
Cc1nnc(SCC(=O)c2c(N)n(C)c(=O)n(C)c2=O)n1Cc1ccccc1	-22	7%[38.3 µM]	3%	2%	3	11%[7.67 µM]
Oc1ccc2c(c1)OCC1(O)Cc3cc(O)c(O)cc3C21 (stereo not drawn)	x	29%	28µM*	u	x	x
Cc1cccc(Nc2nc(-c3cccs3)cs2)n1	-105*	28%	u	-20%	10	-46%
Cc1ccc(C)n1-c1ccc(N2CCOCC2)cc1	26	39%[38.3 µM]	7.1µM*	-25%	6	-11%[46.1 µM]
CCSc1ccccc1C(=O)Nc1cccnc1	-100*	1%	11%	-13%	u	8%[46.1 µM]
CCS(=O)(=O)c1ccc2oc(Nc3ccccc3Br)nc2c1	x	x	0%	x	x	31%
CC1=C(C(=O)Nc2ccccc2C(F)(F)F)C(c2sccc2C)NC(=S)N1 (stereo not drawn)	x	6%	4.5µM*	x	x	-8%
Cc1ccc2cc(C(c3nnnn3Cc3ccccc3)N3CCc4ccccc43)c(=O)[nH]c2c1 (stereo not drawn)	1	36%[38.3 µM]	18µM*	-4%	7	-12%[46.1 µM]
COC(=O)c1ccc(CN2C(=O)NC3(CCCCC3)C2=O)cc1	x	3%	-4%	x	x	8%
Cc1onc(-c2ccccc2)c1C(=O)NCCc1ccc(S(N)(=O)=O)cc1	u	26%[38.3 µM]	24%	-14%	0	-4%[46.1 µM]
CCN(CC)S(=O)(=O)c1ccc(C(=O)OCC(=O)Nc2ccc(-c3nc4ccc(C)cc4s3)cc2)cc1	-29	-10%	-128%	u	x	2%
N#CC1=C(N2CCCCC2)c2cc3c(n2C1=O)CCCC3	0	6%[38.3 µM]	8.9µM*	25µM*	u	u
CCOC(=O)c1c(NC(=O)c2cc(-c3ccc(O)cc3)on2)sc(C(C)=O)c1C	24	5%	22µM*	18µM*	x	0%
CCOC(=O)c1c(-c2ccc(F)cc2)csc1NC(=O)CN1C(=O)NC2(CCCCC2C)C1=O (stereo not drawn)	21	1%	-3%	-2%	x	-38%
CC(C)C(Nc1ncnc2c1oc1ccccc12)C(=O)O (stereo not drawn)	x	-5%	7%	x	x	23%
COC(=O)/C=C/C(=O)N1CCN(c2ccccc2C)CC1	-4	-2%	u	-6%	x	15%
Cc1ccn2cc(CCNS(=O)(=O)c3ccc4c(c3)CCCC4)nc2c1	-7	17%	u	-28%	x	8%
O=C(/C=C\NCC(=O)c1ccccc1)c1ccc2ccccc2c1	u	x	4.5µM*	x	-1	3%[46.1 µM]
COc1cc(-c2c(C#N)c(N)nc(SCc3ccncc3)c2C#N)cc(OC)c1OC	u	5%[38.3 µM]	29%	13µM*	u	u
COc1ccc(Cl)cc1NC(=O)C(C)N1CCN(C/C=C/c2ccccc2)CC1 (stereo not drawn)	21	50%[38.3 µM]	u	-5%	8	10µM*
c1ccc(-c2nc[nH]c2-c2ccccc2)cc1	u	1%[38.3 µM]	-4%	-16%	4	-14%[46.1 µM]
N#CC1=C(N)NC(SCC(=O)Nc2ccc(Br)cc2)=C(C#N)C12CCCCC2	28	2%[38.3 µM]	28µM*	-11%	-2	u
Cc1cc(Nc2ccccc2N2CCOCC2)n2ncnc2n1	-12	-8%[38.3 µM]	4%	18µM*	-1	-15%[46.1 µM]
CNS(=O)(=O)c1ccc(OC)c(-c2nnc3c4ccccc4c(C)nn23)c1	u	-4%[38.3 µM]	u	16µM*	-10	11%[46.1 µM]
Cc1ccc(C(=O)NNC(=S)Nc2cccc(Cl)c2Cl)cc1[N+](=O)[O-]	28	51%[38.3 µM]	2.8µM*	11µM*	7	-5%[46.1 µM]
SMILES	PNC assembly inh	IMPase Li cell	ALDH1A1 inh	HPGD block	IMPase cell inh	NPSR antagonist
COC(=O)c1cc(NC(=O)c2cc(C)oc2C)cc(C(=O)OC)c1	-100*	11%	25µM*	-21%	-5	-20%[46.1 µM]
COc1ccc(NC(=O)NC(C)(C(F)(F)F)C(F)(F)F)cc1	32	-1%[38.3 µM]	10%	-2%	0	-9%[46.1 µM]
COc1ccc(OC)c(NC(=O)CC2SC(=NCc3ccccc3)NC2=O)c1 (stereo not drawn)	x	15%	40µM*	x	x	-7%
CCn1c(SCC(=O)Nc2cc(C)on2)nnc1-c1c[nH]c2ccccc12	x	13%	28µM*	x	x	7%
C=CCSc1nnc(-c2ccc(Cl)cc2Cl)o1	13	12%[38.3 µM]	-13%	11µM*	-5	-30%[46.1 µM]
CC(C(=O)NC1CCCc2ccccc21)N1CCN(c2ccc(F)cc2)CC1 (stereo not drawn)	-4	x	-1%	x	-5	-22%[46.1 µM]
S=C(NC1CCCC1)NN1CCOCC1	x	9%	18%	x	x	12%
COc1cccc(N2C(=O)CC(N3CCN(C(=O)c4ccco4)CC3)C2=O)c1 (stereo not drawn)	9	9%[38.3 µM]	u	-3%	-8	11%[46.1 µM]
COc1ccccc1C(=O)NC(=S)N1CCCc2ccccc21	-11	27%[38.3 µM]	3.2µM*	8.9µM*	10	-26%[46.1 µM]
O=C(Nc1nccs1)C1CCCN1S(=O)(=O)c1ccc(F)cc1 (stereo not drawn)	30	20%[38.3 µM]	-9%	-8%	0	-4%[46.1 µM]
O=C(O)c1cc(-c2ccc(/C=C3/SC(=S)N(Cc4ccccc4)C3=O)o2)ccc1Cl	x	5%	0.089µM*	x	x	10µM*
COCc1[nH]nc2c1C1(C(=O)N(C)c3ccccc31)C(C#N)=C(N)O2 (stereo not drawn)	-9	6%[38.3 µM]	7%	-6%	5	5%[46.1 µM]
CCOC(=O)c1sc(N(Cc2ccccc2)C(=O)CSc2ncn[nH]2)nc1C	u	39%[38.3 µM]	4.5µM*	-26%	4	-22%[46.1 µM]
CN(Cc1ccccc1)Cc1nc2c(c(=O)n(C)c(=O)n2C)n1Cc1ccc(Cl)cc1	-6	24%[38.3 µM]	u	-6%	3	u
CN(Cc1ccccc1)C(=O)CSc1cc(=O)n(C)c2ccccc12	x	5%	12%	x	x	-7%
C(=N\c1nccs1)/c1c[nH]c2ccccc12	11	-3%[38.3 µM]	13µM*	-9%	-3	-5%[46.1 µM]
Cc1nc(SCC(=O)Nc2ccc(F)cc2)c2oc3ccccc3c2n1	1	u	5%	-5%	u	u
O=C(NCC1CCCO1)C1CCN(C2CCN(C(=O)CC3CCCC3)CC2)CC1 (stereo not drawn)	x	6%	3%	x	x	-18%
O=S(=O)(c1ccc(C2=CSC3=NCCN23)cc1)N1CCOCC1	-8	-6%[38.3 µM]	16µM*	u	-18	0%[46.1 µM]
COc1ccc(N/N=C(/C)c2cnnc(-c3ccccc3)n2)cc1	-5	6%	9.5µM*	-1%	x	-9%
O=C(Nc1cc(S(=O)(=O)N2CCOCC2)ccc1O)c1ccc(NS(=O)(=O)c2ccc(Cl)s2)cc1	-134*	2%	-13%	-14%	x	10%
CC1(C(=O)O)Oc2cccnc2NC1=O (stereo not drawn)	x	-1%	14%	x	x	9%
Cc1ccc(N2CC(C(=O)NCc3ccc4c(c3)OCO4)CC2=O)cc1C (stereo not drawn)	6	22%[38.3 µM]	14µM*	-14%	3	0%[46.1 µM]

Bioassay records: PubChem, National Center for Advancing Translational Sciences (NCATS)
